One assay relates to ES2. Put plainly: cell viability relative to DMSO control (MTS) (fraction of DMSO control); higher = more viable cells / less growth inhibition. Particulars: 10 µM; 48 h. Put shortly:
(§1)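 Viability values are fractions of the vehicle-treated control. They come from an MTS assay run per the manufacturer's instructions on TOV-21G and ES2 clear cell carcinoma cells, seeded at 5000 cells per well in 96-well plates. Each compound of a 367-member […] library was added at 10 µM final after 24 h of growth, and the readout was taken after a further 48 h.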

For a further assay, the system named is TOV-21G. The assay is described as above. Particulars: 10 µM; 48 h. Summed up: as §1

Where “and” joins values, the source holds several entries; their conditions need not be identical. Identical values can stand only once. Counter-ions that a name gives are not always drawn. ± gives the standard deviation of the averaged measurements.

For the compound `CCOC(=O)C1=C(C)NC(=S)NC1c1cccc(O)c1` (stereo not drawn) [Monastrol], the cell viability in the assay on ES2 is 0.884; in the assay with TOV-21G, 0.853.
The corresponding values for `OCCn1cc(-c2cnc3nnn(Cc4ccc5ncccc5c4)c3n2)cn1` are 1.05 and 1.18.
The corresponding values for `O=C(c1cc(Cc2n[nH]c(=O)c3ccccc23)ccc1F)N1CCN(C(=O)C2CC2)CC1` [Olaparib] are 0.77 and 0.888.
As to `O=c1cc(N2CCOCC2)oc2c(-c3ccccc3)cccc12`, the cell viability in the assay on ES2 is 0.666 and 0.627; with TOV-21G, 0.52 and 0.519.
As for `CC(C)CC(=O)N[C@H](C(=O)N[C@H](C(=O)N[C@@H](CC(C)C)[C@@H](O)CC(=O)N[C@@H](C)C(=O)N[C@@H](CC(C)C)[C@@H](O)CC(=O)O)C(C)C)C(C)C` [Pepstatin A], the cell viability in the assay with ES2 came to 0.807; in the assay on TOV-21G it was 1.18.
The corresponding values for `N#C/C(=C(/N)Sc1ccccc1N)c1cccc(C(O)c2ccncc2)c1` (stereo not drawn) [MEK inhibitor I] are 0.866 and 0.898.
The matching figures for `O=c1c2ccccc2[nH]c(=S)n1CCN1CCC(=C(c2ccc(F)cc2)c2ccc(F)cc2)CC1` [Diacylglycerol kinase inhibitor II]: 1.09 and 1.13.
The matching figures for `CCNCCCNCCCCNCCCNCC` [N1,N12-Diethylspermine (BESpm)]: 1 and 0.731.
Consider `N#CC[C@H](C1CCCC1)n1cc(-c2ncnc3[nH]ccc23)cn1` [Ruxolitinib], for which the cell viability in the assay on ES2 was found to be 0.979; in the assay with TOV-21G, 0.776.
The matching figures for `CO[C@H]1C[C@@H]2CC[C@@H](C)[C@@](O)(O2)C(=O)C(=O)N2CCCC[C@H]2C(=O)O[C@H]([C@H](C)C[C@@H]2CC[C@@H](OCCO)[C@H](OC)C2)CC(=O)[C@H](C)/C=C(\C)[C@@H](O)[C@@H](OC)C(=O)[C@H](C)C[C@H](C)/C=C/C=C/C=C/1C` [everolimus]: 1.02 and 0.831.
The matching figures for `O=C1Cc2c([nH]c3ccc(Br)cc23)-c2ccccc2N1` [Kenpaullone]: 0.701 ± 0.11 and 0.468 ± 0.048.
With `COc1cccc2c1C(=O)c1c(O)c3c(c(O)c1C2=O)C[C@@](O)(C(C)=O)C[C@@H]3O[C@H]1C[C@H](N)[C@H](O)[C@H](C)O1` [Daunorubicin, HCl], the cell viability in the assay on ES2 was determined as 0.435; with TOV-21G it was 0.527.
The corresponding values for `COc1cc2ncnc(Nc3cccc(Cl)c3)c2cc1OC` are 1.04 ± 0.12 and 0.839 ± 0.24.
The corresponding values for `CNCCCN1c2ccccc2CCc2ccccc21` [desipramine hydrochloride] are 0.954 and 0.745.
The corresponding values for `Cc1ccc(Nc2nccc(N(C)c3ccc4c(C)n(C)nc4c3)n2)cc1S(N)(=O)=O` [pazopanib] are 0.96 and 0.864.
With `CC1=Nc2ccc(Cl)cc2S(=O)(=O)N1` [Diazoxide], the cell viability was 0.816 with ES2 and 0.996 with TOV-21G.
Consider `O=C(Cc1ccccc1)Nc1c2c(nc3ccccc13)N(Cc1ccccc1)CC2`, for which the figures for the cell viability in the assay with ES2 and in the assay with TOV-21G were 0.96 and 0.839, respectively.
The matching figures for `CC1(C)CCC(C)(C)c2cc(NC(=O)c3ccc(C(=O)O)cc3)ccc21` [tamibarotene]: 1.16 and 1.49.
The corresponding values for `COC(=O)C1=C(C)NC(C)=C(C(=O)OC)C1c1ccccc1[N+](=O)[O-]` [Nifedipine] are 0.911 and 0.741.
For the compound `Oc1ccc(-c2nc(-c3ccc(F)cc3)c(-c3ccncc3)[nH]2)cc1`, the cell viability in the assay on ES2 worked out at 0.468; with TOV-21G, 0.806.
The corresponding values for `CC[C@@]1(O)C[C@H](O[C@H]2C[C@H](N(C)C)[C@H](O[C@H]3C[C@H](O)[C@H](O[C@H]4CCC(=O)[C@H](C)O4)[C@H](C)O3)[C@H](C)O2)c2c(cc3c(c2O)C(=O)c2c(O)cccc2C3=O)[C@H]1C(=O)OC` [Aclarubicin] are 0.6 and 0.385.
The matching figures for `CCCCOc1cc(CC2CNC(=O)N2)ccc1OC` (stereo not drawn): 0.901 and 0.999.
The corresponding values for `COc1cc(/C=C(\C#N)C(N)=O)cc(CSc2nc3ccccc3s2)c1O` are 0.978 ± 0.072 and 1.067 ± 0.0093.
As for `Nc1nc2c(nc(Sc3ccc(Cl)cc3)n2C2O[C@@H]3CO[P+](O)(S)OC3[C@@H]2O)c(=O)[nH]1` (stereo partly drawn), the cell viability was 1.02 ± 0.17 in the assay with ES2 and 0.856 ± 0.084 with TOV-21G.
The matching figures for `C[C@@H](Oc1cc(-c2cnn(C3CCNCC3)c2)cnc1N)c1c(Cl)ccc(F)c1Cl` [crizotinib]: 0.34 and 0.333.
As for `COc1cc2c(cc1OC)-c1[nH]nc(Nc3cccc(F)c3)c1C2` [PDGF receptor tyrosine kinase inhibitor IV], the values for the cell viability in the assay on ES2 and in the assay on TOV-21G were 0.288 and 0.297, respectively.
The matching figures for `CN(C)S(=O)(=O)c1ccc2c(c1)/C(=C/c1cc3c([nH]1)CCCC3)C(=O)N2`: 1.03 and 0.891.
In the case of `CC1=C(/C=C/C(C)=C/C=C/C(C)=C/C(=O)O)C(C)(C)CCC1` [tretinoin], the results for the cell viability in the assay with ES2 and in the assay on TOV-21G were 1.01 and 1.51, respectively.
The corresponding values for `C=CC[C@@H]1/C=C(\C)C[C@H](C)C[C@H](OC)[C@H]2O[C@@](O)(C(=O)C(=O)N3CCCC[C@H]3C(=O)O[C@H](/C(C)=C/[C@@H]3CC[C@@H](O)[C@H](OC)C3)[C@H](C)[C@@H](O)CC1=O)[C@H](C)C[C@@H]2OC` are 0.941 and 0.964.
The corresponding values for `CN(C)c1ccccc1CN1CCCN(Cc2ccccc2N(C)C)C1c1ccncc1` are 0.853 and 0.229.
As to `CO[C@H]1C[C@@H]2CC[C@@H](C)[C@@](O)(O2)C(=O)C(=O)N2CCCC[C@H]2C(=O)O[C@H]([C@H](C)C[C@@H]2CC[C@@H](O)[C@H](OC)C2)CC(=O)[C@H](C)/C=C(\C)[C@@H](O)[C@@H](OC)C(=O)[C@H](C)C[C@H](C)/C=C/C=C/C=C/1C` [Rapamycin], the cell viability was 0.854 in the assay with ES2 and 0.576 with TOV-21G.
Turning to `CC(C)(C)c1cc(O)ccc1O` [t-Butylhydroquinone (BHQ)], the cell viability was 0.939 in the assay on ES2 and 1.11 in the assay on TOV-21G.
The matching figures for `COC(=O)c1ccc(NCc2cc(O)ccc2O)cc1`: 1.414 ± 0.0028 and 1.06 ± 0.026.
Regarding `NCC(=O)Nc1ccc(-n2nc(C(F)(F)F)cc2-c2ccc3c(ccc4ccccc43)c2)cc1`, the cell viability with ES2 came to 1.04; in the assay with TOV-21G, 1.21.

Values taken from the supplement of paper PMC12669797.
